Laboratory results from PubChem BioAssay (Tox21).
Results filed as inconclusive are left out. Activity calls are given as the source filed them. Unless noted, calls follow the shape of the dose curve; as a rule, active = well fitted curve in the direction sought with a large enough effect in the repeat runs; inconclusive = weak or mixed curves; inactive = no such curve, though single readings can be large; an effect the other way counts as inactive or inconclusive.

Key:
[1] = qHTS assay to identify small molecule agonists of the peroxisome proliferator-activated receptor delta (PPARd) signaling pathway - cell viability counter screen (AID 743211); also: nearly all actives have a fitted effect of over 55% in size
How it was run: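 Viability of GeneBLAzer PPARd UAS-bla HEK293H cells was assessed after 17 h compound incubation at 37C, using CellTiter-Glo reagent added after the reporter read and luminescence recorded 30 min later.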

[2] = target: Peroxisome proliferator-activated receptor delta (Homo sapiens) (UniProt Q03181); assay: qHTS assay to identify small molecule agonists of the peroxisome proliferator-activated receptor delta (PPARd) signaling pathway (AID 743212; calls by dose curve)
Peroxisome proliferator-activated receptor delta (Homo sapiens), sequence (Q03181 whole entry, looked up): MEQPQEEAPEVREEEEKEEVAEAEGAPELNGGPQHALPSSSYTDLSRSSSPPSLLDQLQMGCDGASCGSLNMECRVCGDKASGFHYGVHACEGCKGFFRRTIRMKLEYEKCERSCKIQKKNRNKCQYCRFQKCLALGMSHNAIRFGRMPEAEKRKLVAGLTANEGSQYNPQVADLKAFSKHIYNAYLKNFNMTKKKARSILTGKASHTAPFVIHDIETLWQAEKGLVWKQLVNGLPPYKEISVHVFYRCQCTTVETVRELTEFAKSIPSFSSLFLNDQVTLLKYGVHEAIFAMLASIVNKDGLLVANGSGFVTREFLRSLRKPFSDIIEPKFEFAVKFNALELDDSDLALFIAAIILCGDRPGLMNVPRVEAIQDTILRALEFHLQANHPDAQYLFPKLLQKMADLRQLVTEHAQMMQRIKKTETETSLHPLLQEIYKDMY
How it was run: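 Tox21 library screened in GeneBLAzer PPARd UAS-bla HEK293H cells. After compound treatment at 37 C, a FRET-based beta-lactamase substrate was applied for 2 h and fluorescence recorded.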

[3] = qHTS assay to identify small molecule antagonists of the peroxisome proliferator-activated receptor delta (PPARd) signaling pathway - cell viability counter screen (AID 743213); also: nearly all actives have a fitted effect of over 50% in size
How it was run: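 PPARd-bla HEK293H cells (3000/well) got compound plus 300 nM L165041 agonist for 17 h at 37 C. Viability in the same wells came from CellTiter-Glo luminescence after 30 min at room temperature.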

[4] = target: Peroxisome proliferator-activated receptor delta (Homo sapiens) (UniProt Q03181); assay: qHTS assay to identify small molecule antagonists of the peroxisome proliferator-activated receptor delta (PPARd) signaling pathway (AID 743215; active = well fitted inhibition curve with a large enough effect in the signal ratio in the repeat runs, not every such curve was filed as active; the % refers to the signal ratio;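 also: cells stimulated with agonist L165041 at 300 nM final during compound exposure; series mostly up to about 62 µM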)
How it was run: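 Agonist L165041 (300 nM final) added with compound to PPARd-bla HEK293H UAS-bla reporter cells; 17 h incubation at 37 C. Read-out: LiveBLAzer FRET substrate, 2 h at room temperature, fluorescence intensity.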

[5] = qHTS assay to identify small molecule agonists of the farnesoid-X-receptor (FXR) signaling pathway - cell viability counter screen (AID 743218); also: nearly all actives have a fitted effect of over 45% in size
How it was run: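 Viability counter screen in the same wells: CellTiter-Glo luminescence, 30 min room-temperature incubation, measured after the beta-lactamase read. Cells were GeneBLAzer FXR-UAS-bla HEK 293T, compound-treated 16 h at 37C.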

[6] = qHTS assay to identify small molecule antagonists of the farnesoid-X-receptor (FXR) signaling pathway - cell viability counter screen (AID 743221; active = well fitted cell-killing curve with a large enough effect in the repeat runs, not every such curve was filed as active; also: nearly all actives have a fitted effect of over 50% in size)
How it was run: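 Quantitative HTS of the Tox21 10K library run in parallel with the beta-lactamase reporter read. HEK 293T cells carrying a UAS-driven bla reporter got compound and 50 uM CDCA (final) for 16 h; ATP-based luminescence followed.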

[7] = target: Vitamin D3 receptor (Homo sapiens) (UniProt P11473); assay: qHTS assay to identify small molecule antagonists of the vitamin D receptor (VDR) signaling pathway (AID 743223; active = well fitted inhibition curve with a large enough effect in the signal ratio in the repeat runs, not every such curve was filed as active; the % refers to the signal ratio)
Vitamin D3 receptor (Homo sapiens), sequence (P11473 whole entry, looked up): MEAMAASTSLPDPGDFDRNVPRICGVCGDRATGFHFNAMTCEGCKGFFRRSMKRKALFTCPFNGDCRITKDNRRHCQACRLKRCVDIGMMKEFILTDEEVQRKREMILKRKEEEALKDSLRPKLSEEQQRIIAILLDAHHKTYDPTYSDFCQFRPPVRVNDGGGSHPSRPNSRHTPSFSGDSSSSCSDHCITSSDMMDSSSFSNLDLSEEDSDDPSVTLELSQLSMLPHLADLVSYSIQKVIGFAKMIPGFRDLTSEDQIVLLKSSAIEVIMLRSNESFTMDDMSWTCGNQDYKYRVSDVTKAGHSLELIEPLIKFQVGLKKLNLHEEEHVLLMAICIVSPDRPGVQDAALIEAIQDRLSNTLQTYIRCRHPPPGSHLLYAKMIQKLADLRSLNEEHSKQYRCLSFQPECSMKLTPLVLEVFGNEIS
How it was run: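 Fluorescence from LiveBLAzer B/G FRET substrate, read after 2 h at room temperature, reflects beta-lactamase reporter activity in VDR-bla cells treated 16 h at 37C with compounds and agonist 1alpha,25-dihydroxyvitamin D3 (3 nM final).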

[8] = qHTS assay to identify small molecule agonists of the vitamin D receptor (VDR) signaling pathway - cell viability counter screen (AID 743224); also: series mostly up to about 63 µM; nearly all actives have a fitted effect of over 50% in size
How it was run: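 Counter screen run in the same wells as the VDR-bla reporter assay: CellTiter-Glo luminescence, 30 min at room temperature, after 16 h compound treatment at 37C of cells pre-plated for 4 h.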

[9] = qHTS assay to identify small molecule antagonists of the vitamin D receptor (VDR) signaling pathway - cell viability counter screen (AID 743225); also: nearly all actives have a fitted effect of over 50% in size
How it was run: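 Cells (VDR-UAS-bla HEK 293T) are plated, rested 4 h at 37C, dosed with compound and 3 nM final 1-alpha,25-dihydroxy vitamin D3, and incubated 16 h. Viability is taken from CellTiter-Glo luminescence in the reporter wells.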

[10] = qHTS assay to identify small molecule agonists of the NFkB signaling pathway - cell viability counter screen (AID 1159515; calls by dose curve; also: series mostly up to about 61 µM; nearly all actives have a fitted effect of over 55% in size)
How it was run: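 Read by CellTiter-Glo luminescence (30 min, room temperature) in the wells also used for the beta-lactamase FRET read. ME-180 NFkB-bla cells at 2,000 per well were plated overnight, then exposed to compound for 5 hr at 37 C.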

[11] = qHTS assay to identify small molecule agonists of the endoplasmic reticulum stress response signaling pathway (AID 1159516; active = well fitted activation curve with a large enough effect in the signal ratio in the repeat runs, not every such curve was filed as active; the % refers to the signal ratio)
How it was run: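 Ratiometric FRET readout (405 nm excitation; 460 and 530 nm emission) of a beta-lactamase gene driven by the ER stress response element, after 2 hr substrate loading. HeLa ESRE-bla cells were seeded overnight and treated with compounds for only 5 hr at 37 C.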

[12] = qHTS assay to identify small molecule antagonists of the retinoid-related orphan receptor gamma (ROR-gamma) signaling pathway - cell viability counter screen (AID 1159520); also: nearly all actives have a fitted effect of over 50% in size
How it was run: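 Tet-on ROR gamma CHO cells were given compounds for 2 hr, then doxycycline hyclate at 1 uM final, and incubated 16 hr at 37 C. Viability was measured as ATP content by CellTiter-Glo luminescence.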

[13] = target: Nuclear receptor ROR-gamma (Homo sapiens) (UniProt P51449); assay: qHTS assay to identify small molecule antagonists of the retinoid-related orphan receptor gamma (ROR-gamma) signaling pathway (AID 1159521)
How it was run: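 RORγ antagonism is scored from reduced reporter luminescence in Tet-on CHO cells. Induction used 1 uM final doxycycline hyclate for 16 h at 37 C, following a 2 h compound exposure.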

[14] = qHTS assay to identify small molecule agonists of the AP-1 signaling pathway - cell viability counter screen (AID 1159525; calls by dose curve; also: nearly all actives have a fitted effect of over 55% in size)
How it was run: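 Same-well cytotoxicity counter screen of the Tox21 10K library in ME-180 cells. The readout is ATP-dependent luminescence after 5 h compound treatment. Data are normalised to DMSO and tetra n-octyl ammonium bromide controls.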

[15] = qHTS assay to identify small molecule agonists of the AP-1 signaling pathway (AID 1159526; calls by dose curve)
[16] = target: Retinoic acid receptor RXR-alpha (Homo sapiens) (UniProt P19793); assay: qHTS assay to identify small molecule agonists of the RXR signaling pathway (AID 1159527; calls by dose curve; also: nearly all actives have a fitted effect of over 35% in size)
Retinoic acid receptor RXR-alpha (Homo sapiens), sequence (P19793 whole entry, looked up): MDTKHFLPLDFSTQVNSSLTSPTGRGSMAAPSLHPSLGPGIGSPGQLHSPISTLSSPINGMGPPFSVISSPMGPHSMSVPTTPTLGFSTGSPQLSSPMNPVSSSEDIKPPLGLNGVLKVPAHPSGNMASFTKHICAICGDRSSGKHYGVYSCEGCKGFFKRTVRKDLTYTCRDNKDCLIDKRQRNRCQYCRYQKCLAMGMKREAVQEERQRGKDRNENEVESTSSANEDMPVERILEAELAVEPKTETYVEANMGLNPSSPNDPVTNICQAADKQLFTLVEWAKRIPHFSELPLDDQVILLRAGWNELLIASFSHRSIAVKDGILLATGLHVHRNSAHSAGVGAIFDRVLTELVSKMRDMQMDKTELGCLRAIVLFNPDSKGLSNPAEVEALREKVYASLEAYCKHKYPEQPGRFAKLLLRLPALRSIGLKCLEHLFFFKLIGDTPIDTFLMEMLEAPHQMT
How it was run: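 qHTS of the Tox21 10K library in GeneBLAzer RXR-alpha HEK 293T cells carrying a beta-lactamase reporter […]; 16 hr treatment, 9-cis retinoic acid as agonist control, FRET read-out.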

[17] = target: Bile acid receptor (Homo sapiens) (UniProt Q96RI1); assay: qHTS assay to identify small molecule agonists of the farnesoid-X-receptor (FXR) signaling pathway (AID 743220; active = well fitted activation curve with a large enough effect in the signal ratio in the repeat runs, not every such curve was filed as active; the % refers to the signal ratio)
Bile acid receptor (Homo sapiens), sequence (Q96RI1 whole entry, looked up): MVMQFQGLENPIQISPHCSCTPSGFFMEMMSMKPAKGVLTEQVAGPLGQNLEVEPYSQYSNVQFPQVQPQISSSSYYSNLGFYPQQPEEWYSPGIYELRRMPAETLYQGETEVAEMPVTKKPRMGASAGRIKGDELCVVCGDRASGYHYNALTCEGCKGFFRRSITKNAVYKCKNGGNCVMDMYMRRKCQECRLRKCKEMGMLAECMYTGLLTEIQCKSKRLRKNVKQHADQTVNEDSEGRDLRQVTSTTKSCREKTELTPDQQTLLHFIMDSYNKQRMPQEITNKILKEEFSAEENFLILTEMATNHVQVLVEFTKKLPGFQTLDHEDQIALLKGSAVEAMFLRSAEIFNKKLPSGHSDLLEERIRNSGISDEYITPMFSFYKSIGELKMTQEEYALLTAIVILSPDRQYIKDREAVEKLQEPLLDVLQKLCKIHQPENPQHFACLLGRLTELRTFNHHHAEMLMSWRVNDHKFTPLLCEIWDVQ
How it was run: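 FXR-UAS-bla HEK 293T cells carrying a UAS-driven beta-lactamase reporter were plated for 5 h at 37C/5% CO2, then exposed to DMSO-dissolved Tox21 10K compounds for 16 h at 37C. A LiveBLAzer B/G FRET substrate was loaded for 2 h at room temperature before fluorescence reading.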

[18] = target: Vitamin D3 receptor (Homo sapiens) (UniProt P11473); assay: qHTS assay to identify small molecule agonists of the vitamin D receptor (VDR) signaling pathway (AID 743222; calls by dose curve)
How it was run: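 Agonist mode, beta-lactamase reporter: fluorescence from LiveBLAzer B/G FRET substrate (2 h, room temperature) read after 16 h compound treatment at 37 C of VDR-bla cells, which were pre-incubated 4 h after seeding.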

[19] = qHTS assay to identify small molecule agonists of the endoplasmic reticulum stress response signaling pathway - cell viability counter screen (AID 1159517; calls by dose curve)
How it was run: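 In parallel with the ESRE reporter read, cytotoxicity was scored by CellTiter-Glo luminescence (30 min, room temperature) on HeLa ESRE-bla cells dosed for 5 hr.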

[20] = target: Bile acid receptor (Homo sapiens) (UniProt Q96RI1); assay: qHTS assay to identify small molecule antagonists of the farnesoid-X-receptor (FXR) signaling pathway (AID 743217; active = well fitted inhibition curve with a large enough effect in the signal ratio in the repeat runs, not every such curve was filed as active; the % refers to the signal ratio)
How it was run: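 Antagonist mode: chenodeoxycholic acid at 50 uM final stimulates a UAS-driven beta-lactamase reporter in HEK 293T FXR-bla cells during 16 h, 37C compound exposure. Read-out is FRET substrate fluorescence after 2 h at room temperature.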

Measured: Potency

N#Cc1ccccc1C#N
inactive: [1] | [2] | [3] | [4] | [5] | [6] | [7] | [8] | [9] | [10] | [11] | [12] | [13] | [14] | [15] | [16]

O=C[C@@H](O)[C@H](O)[C@H](O)CO
inactive: [1] | [2] | [3] | [4] | [5] | [6] | [8] | [9] | [10] | [11] | [12] | [13] | [14] | [15] | [16]

CC(C)=CCC/C(C)=C\C#N
inactive: [1] | [3] | [5] | [17] | [6] | [18] | [7] | [8] | [9] | [10] | [11] | [12] | [13] | [14] | [15] | [16]

Nc1ccc(C(=O)NCC(=O)O)cc1
inactive: [1] | [2] | [3] | [4] | [5] | [6] | [7] | [8] | [9] | [10] | [11] | [12] | [13] | [14] | [15] | [16]

N=C(N)S(=O)O
inactive: [1] | [3] | [5] | [6] | [18] | [7] | [8] | [10] | [11] | [19] | [13] | [14] | [15] | [16]

O=S(=O)(O)c1ccc(Cl)cc1
inactive: [1] | [2] | [3] | [4] | [20] | [5] | [17] | [6] | [18] | [7] | [8] | [9] | [10] | [11] | [12] | [13] | [14] | [15] | [16]

Cc1ccc2ccccc2n1
inactive: [3] | [4] | [5] | [6] | [7] | [10] | [11] | [19] | [13] | [14] | [15] | [16]

C=CCN1CCc2nc(N)sc2CC1
inactive: [1] | [2] | [3] | [4] | [5] | [6] | [18] | [7] | [8] | [9] | [10] | [11] | [19] | [13] | [15] | [16]

COC(=O)c1ccc(NC(C)=O)cc1OC
inactive: [1] | [2] | [3] | [4] | [20] | [5] | [17] | [6] | [8] | [9] | [10] | [11] | [12] | [13] | [15] | [16]

CCCCCCCCCCCCCCBr
inactive: [1] | [3] | [20] | [5] | [17] | [6] | [18] | [7] | [8] | [9] | [10] | [11] | [19] | [13] | [15] | [16]

N=C(N)N
inactive: [2] | [3] | [4] | [5] | [6] | [10] | [11] | [19] | [13] | [14] | [15] | [16]

O=C1Nc2ccccc2C1=O
inactive: [1] | [2] | [3] | [4] | [5] | [6] | [18] | [7] | [8] | [10] | [11] | [12] | [13] | [14] | [15] | [16]

CCN1CCN(C(=O)N[C@@H](C(=O)N[C@@H]2C(=O)N3[C@@H]2SC(C)(C)[C@H]3C(=O)O)c2ccccc2)C(=O)C1=O
inactive: [1] | [2] | [3] | [4] | [20] | [5] | [6] | [18] | [7] | [9] | [10] | [11] | [12] | [13] | [14] | [15] | [16]

CC/C=C/CCCCCCCCCCOC(C)=O
inactive: [1] | [2] | [3] | [4] | [5] | [6] | [18] | [7] | [8] | [10] | [11] | [19] | [13] | [15] | [16]

CCN(CC)CC
inactive: [2] | [3] | [4] | [20] | [5] | [6] | [18] | [7] | [8] | [9] | [10] | [11] | [19] | [13] | [14] | [15] | [16]

O=C(O)/C=C(\CC(=O)O)C(=O)O
inactive: [1] | [2] | [3] | [4] | [20] | [5] | [17] | [6] | [18] | [7] | [9] | [10] | [19] | [12] | [13] | [14] | [15] | [16]
